The values that follow come from PubChem BioAssay (NCI).

“And” between values parts separate entries of the source, which are not always exact repeats. Identical values can stand only once. The panel holds about 83,000 compounds, 20% with a hit somewhere; the sample as a whole holds those more often.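 Step 1: grow cells in 96-well plates. Step 2: add test compound at a single concentration. Step 3: incubate 48 h. Step 4: record percent growth.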 The source made the active and inactive calls. How the source made its calls: active means growth percent below 10; inactive means the rest.

This test has as its system SNB-19 CNS. As to the kind of experiment: NCI-60 one-dose screen, 48 h (100 = growth as untreated, 0 = no growth, -100 = all killed). The note with it: 10 µM unless noted.
As to `CCCCCCCCc1cccc(CC(=O)Nc2ccc(C)cc2C(=O)O)c1`, the growth is 50.9% [25 µM] (inactive).
`COc1ccc(-c2cc(C(=O)Oc3ccc(C=O)cc3OC)nn2-c2ccc(S(C)(=O)=O)cc2)cc1`: the growth was 94.5% (inactive).
The same measure for `O=C(NN1C(=O)/C(=C/C=C/c2ccc([N+](=O)[O-])o2)SC1=S)c1ccncc1`: -96.8% (active); for `N#Cc1c(-c2ccc(F)cc2)nc(SCc2ccccc2)nc1N1CCNCC1`: -81.4% (active).
The result for `COc1ccc(/C=C/C(=O)c2ccc(OC)c(S(N)(=O)=O)c2)c(C(F)(F)F)c1` reads -28.6% (active); that for `COc1ccccc1Nc1nnc(-c2c[nH]c3ccccc23)o1`, 43.4% (inactive); that for `COc1ccc2c(c1)N=c1c-2cc2c(O)[nH]c(=S)n2c1=O`, 59.8% (inactive).
The result for `CS(=O)(=O)Nc1cc(-c2ccc3ncnc(N4CCc5cc(F)c(Cl)cc54)c3c2)cnc1Cl` reads 27% (inactive); that for `CC(=O)Nc1ccc(S(=O)(=O)Nc2ccc(-c3ccc4c(c3)NC(=O)/C4=C\c3ccc[nH]3)cc2)cc1`, 73% (inactive).
On to `Cc1nn(-c2ccccc2)c2nc(C)n(CC(=O)N/N=C/c3cccc([N+](=O)[O-])c3)c(=O)c12`, for which the growth is 77% (inactive).
The result for `CCC(=O)c1cc(C(=O)OC)c2ccc3c4ccccc4ccc3n12` reads 66.9% (inactive); that for `Cc1ccc(C(=O)Nc2cc(-n3cnc(F)c3)cc(C(F)(F)F)c2)cc1C#Cc1cnc2cccnn12`, 106% (inactive).
As to `O=C(N=Nc1c(O)[nH]c2ccc(Cl)cc12)c1ccc2nc(-c3ccc(Cl)cc3)[nH]c2c1`, the growth was -52.2% (active).
Turning to `COc1cc(C=O)ccc1OC(=O)c1cc(-c2ccc(C)cc2)n(-c2ccc(S(C)(=O)=O)cc2)n1`, the growth is 90.3% (inactive).
The result for `CC(C)CN1C(=O)/C(=C\C(=O)c2cc3ccccc3oc2=O)c2ccccc21` reads 100% (inactive).
As to `Nc1nc2cc(-c3ccc4ncnc(NCc5ccccc5)c4c3)ccc2o1`, the growth was 23% (inactive).
Take `Cc1cccc(NCC(=O)N2CCN(c3ncnc4c3cnn4-c3ccccc3)CC2)c1`: the growth was 88.9% (inactive).
The result for `Cn1cc(-c2cc(N)n3nc(-c4c[nH]c5ccccc45)cc3n2)c2cc(F)ccc21` reads 15% (inactive).
With `CCCCCCCCCc1ccc(C(=O)Nc2cc(C)ccc2C(=O)OC)cc1`, the growth is 106% (inactive).
Turning to `NC1(c2ccc(-c3ccc4ncnc(NCc5ccccc5)c4c3)cn2)COC1`, the growth is 100% (inactive) and 98.8% (inactive).
The result for `CCCCNC(=S)Nc1ccc(OCc2nc3ccc(Cl)cc3[nH]2)cc1` reads 53% (inactive); that for `CCC1(OC(=O)c2ccccc2SSCCOC(=O)CCCCC2SCC3NC(=O)NC32)C(=O)OCc2c1cc1n(c2=O)Cc2cc3ccccc3nc2-1` (stereo unspecified), 36.7% (inactive); that for `COc1ccc(/C=C/c2nc3ccccc3c(=O)n2CC(=O)Nc2ccccc2)cc1`, 29.1% (inactive).
On to `CC[C@]12C=CCN3CC[C@@]4(c5ccc(OC)cc5N(C)[C@H]4[C@@](O)(C(=O)OC)[C@@H]1OC(=O)CCCC[P+](c1ccc(F)cc1)(c1ccc(F)cc1)c1ccc(F)cc1)[C@@H]32`, for which the growth is 6.61% (active).
As to `COc1ccccc1NC(=O)N/N=C/c1c[nH]c2ccccc12`, the growth is 40.6% (inactive).
Take `Cc1ccc(C2CC(c3ccc(NC(=O)Nc4ccccc4)cc3)=NN2c2ccc(S(C)(=O)=O)cc2)cc1` (stereo unspecified): the growth is 4.8% (active).
The same measure for `CC1=C(C)C(=O)C(NCCN2CCOCC2)=C(Br)C1=O`: 91.3% (inactive).
As to `CC(=O)C[n+]1cccc2c3ccccc3ccc21`, the growth was 69.8% (inactive).
The same measure for `Cc1nn(-c2ccccc2)c2nc(C)n(CC(=O)N/N=C/c3ccccc3O)c(=O)c12`: 36.5% (inactive); for `O=C(CSc1nnc(-c2ccc(-c3nc4ccccc4[nH]3)cc2)o1)Nc1ccccc1`: 3.01% (active); for `Cc1cccc(-c2ccccc2Oc2ccc3nnc(Cl)n3n2)c1`: 97.8% (inactive).
The result for `Oc1cncc(-c2ccc3ncnc(N4CCc5cc(F)c(Cl)cc54)c3c2)c1` reads 38.6% (inactive); that for `CCOc1ccccc1[C@H]1C(C(=O)c2ccc(Cl)cc2)C2(N[C@@H]1c1ccccc1)C(=O)Nc1ccc(Br)cc12` (stereo partly specified), 17.1% (inactive); that for `Cc1ccc2c(c1)/C(=C/C(=O)c1cc3ccccc3oc1=O)C(=O)N2`, 87.8% (inactive).
As to `COC(=O)CSC1=C(C)C(=O)C(OC)=C(OC)C1=O`, the growth is 90.3% (inactive).
For the molecule `CCCCCCCCc1ccc(C(=O)Nc2ccc(C)c(OP(=O)(O)O)c2)cc1`, the growth is 91% (inactive).
